# In PubChem BioAssay (Tox21):
# Records with an inconclusive call do not appear. Values without a mark were called inactive. Activity calls are given as the source filed them. The call rests on the fitted dose curve; in most records, active means well fitted activation curve with a large enough effect; inconclusive means small, poorly fitted or top-dose-only effect; inactive means flat fitted curve, though single readings scatter.
# Test: qHTS assay to identify small molecule phospholipidosis (PLD) inducers (AID 1259344)
# Details: HepG2 phospholipidosis, LipidTOX Red imaging, 24 h; series mostly up to 38.3 µM; PLD induction: at the top concentration
# Outline: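 Quantitative HTS in HepG2: compound plus LipidTOX Red dye for 24 h, paraformaldehyde fixation with Hoechst 33342, widefield high-content imaging; amiodarone as positive and DMSO as negative control.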
# On the % scale 0 is the no-effect control and ±100 the full control effect.
Compound,PLD induction,Potency
C/C(=C\C(=O)OCCCCCCCCC(=O)O)C[C@@H]1OC[C@H](C[C@@H]2O[C@H]2[C@@H](C)[C@H](C)O)[C@@H](O)[C@H]1O,-0.0634%,
CC1=C(/C=C/C(C)=C/C=C/C(C)=C/C=C/C=C(C)/C=C/C=C(C)/C=C/C2=C(C)CCCC2(C)C)C(C)(C)CCC1,0.0985%,
N#Cc1c(N(CC(=O)O)CC(=O)O)sc(C(=O)O)c1CC(=O)O,-0.335%,
O=C(O)c1ccc(NC2OC[C@@H](O)[C@H](O)[C@H]2O)cc1 (stereo partly specified),-0.158%,
C[C@@H]1C[C@H]2[C@@H]3C[C@H](F)C4=CC(=O)C=C[C@]4(C)[C@@]3(Cl)[C@@H](O)C[C@]2(C)[C@H]1C(=O)COC(=O)C(C)(C)C,0.359%,
C[N+]1(CCCCC[N+]2(C)CCCC2)CCCC1,-0.372%,
CCCCN(CCCC)C(=S)[S-].CCCCN(CCCC)C(=S)[S-].[Zn+2],-1.43%,
CC(=O)O[C@H]1C[C@@H]2CC[C@@H]3[C@H](CC[C@@]4(C)[C@H]3C[C@H]([N+]3(C)CCCCC3)[C@@H]4OC(C)=O)[C@@]2(C)C[C@@H]1[N+]1(C)CCCCC1,-0.982%,
CSCC[C@H](NC(=O)[C@H](Cc1ccc(OS(=O)(=O)O)cc1)NC(=O)[C@@H](N)CC(=O)O)C(=O)NCC(=O)N[C@@H](Cc1c[nH]c2ccccc12)C(=O)N[C@@H](CCSC)C(=O)N[C@@H](CC(=O)O)C(=O)N[C@@H](Cc1ccccc1)C(N)=O,,inactive
CO/N=C(\C(=O)N[C@@H]1C(=O)N2C(C(=O)[O-])=C(C[n+]3ccc(N)n3CCO)CS[C@H]12)c1csc(N)n1,0.43%,
CC[C@H]1OC(=O)C[C@@H](O)[C@H](C)[C@@H](O[C@@H]2O[C@H](C)[C@@H](O[C@H]3C[C@@](C)(O)[C@@H](O)[C@H](C)O3)[C@H](N(C)C)[C@H]2O)[C@@H](CC=O)C[C@@H](C)C(=O)/C=C/C(C)=C/[C@@H]1CO[C@@H]1O[C@H](C)[C@@H](O)[C@@H](OC)[C@H]1OC,,inactive
C=C(Nc1ccc(OCC)cc1)Nc1ccc(OCC)cc1,8.79%,
CC12CCC(C1)C(C)(C)C2=O (stereo unspecified),-0.681%,
C/C(=C(/CCO)SSCC1CCCO1)N(C=O)Cc1cnc(C)nc1N (stereo unspecified),,inactive
NCC[C@H](O)C(=O)N[C@@H]1C[C@H](N)[C@@H](O[C@H]2O[C@H](CN)CC[C@H]2N)[C@H](O)[C@H]1O[C@H]1O[C@H](CO)[C@@H](O)[C@H](N)[C@H]1O,0.0613%,
CC(C)C[C@H](NC(=O)[C@@H](COC(C)(C)C)NC(=O)[C@H](Cc1ccc(O)cc1)NC(=O)[C@H](CO)NC(=O)[C@H](Cc1c[nH]c2ccccc12)NC(=O)[C@H](Cc1cnc[nH]1)NC(=O)[C@@H]1CCC(=O)N1)C(=O)N[C@@H](CCCN=C(N)N)C(=O)N1CCC[C@H]1C(=O)NNC(N)=O,,inactive
CC(C)C[C@@H](NC(=O)[C@@H](O)[C@H](N)Cc1ccccc1)C(=O)O,0.416%,
CC[C@H](C)C(=O)O[C@H]1CCC=C2C=C[C@H](C)[C@H](CC[C@@H]3C[C@@H](O)CC(=O)O3)[C@H]21,-1.65%,
C[C@]12O[C@H](C[C@]1(O)CO)n1c3ccccc3c3c4c(c5c6ccccc6n2c5c31)CNC4=O,-1.86%,
C=N[C@@H](C(=O)N[C@@H]1C(=O)N2[C@@H]1SC(C)(C)[C@@H]2C(=O)O)c1ccccc1,0.226%,
NC(=O)C1c2ccccc2CCc2ccccc21,-0.486%,
NC[C@H]1O[C@H](O[C@H]2[C@H](O)[C@@H](O[C@H]3O[C@H](CO)[C@@H](O)[C@H](N)[C@H]3O)[C@H](N)C[C@@H]2N)[C@H](N)C[C@@H]1O,3.03% [at 15.5 µM],
NC[C@@H]1CC[C@@H](N)[C@@H](O[C@H]2[C@H](O)[C@@H](O[C@H]3O[C@H](CO)[C@@H](O)[C@H](N)[C@H]3O)[C@H](N)C[C@@H]2N)O1,-1.59%,
COC(=O)C(CN)c1c[nH]c2ccc(OC)cc12 (stereo unspecified),-0.964%,
CCOc1cc(CC(=O)N[C@@H](CC(C)C)c2ccccc2N2CCCCC2)ccc1C(=O)O,4.37% [at 15.5 µM],
O=C1CCC(c2ccccc2)(C2CCN(Cc3ccccc3)CC2)C(=O)N1 (stereo unspecified),1.48%,
